Assay [1] addresses Paired box protein Pax-6 (Homo sapiens) (UniProt P26367). In words: ATG_Pax6_CIS: Attagene CIS-FACTORIAL HepG2 Assay for human Paired Box 6 (PAX6) (AID 2282956). Conditions: HepG2 CIS-FACTORIAL PAX6 reporter transcription, RNA readout; actives raise or lower the signal. The essentials:
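Fluorescent RT-PCR products separated by capillary electrophoresis report PAX6-linked promoter mRNA in HepG2 cells 24 h post-dose. Curves fitted bidirectionally, DMSO as negative control.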

A short description of assay [2]: ATG_PXRE_CIS: Attagene CIS-FACTORIAL HepG2 Assay for human Pregnane X Receptor Element (PXRE) (AID 2282957). The following applies: HepG2 Attagene CIS-FACTORIAL PXRE reporter, mRNA; actives raise or lower the signal. A digest of the protocol: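 Endogenous transcription factor activity in HepG2 was gauged through induction of reporter mRNA driven by a cis-regulating promoter element, sampled 24 h post-treatment. Activity was fitted in both directions against DMSO negative control.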

Assay [3] can be described thus: ATG_PPRE_CIS: Attagene CIS-FACTORIAL HepG2 Assay for human Peroxisome Proliferator-activated Response Element (PPRE) (AID 2282958). The following applies: HepG2 PPRE cis-element reporter, Attagene transcription factor profiling; actives raise or lower the signal. The essentials:
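Cells are first transfected transiently with the multiplexed reporter library, then dosed for 24 h. Total RNA is reverse-transcribed, amplified, fluorescently end-labeled and HpaI-cut before capillary electrophoresis; activity is fitted bidirectionally against DMSO controls.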

A short description of assay [4]: ATG_RORE_CIS: Attagene CIS-FACTORIAL HepG2 Assay for human RAR-related Orphan Receptor Element (RORE) (AID 2282959). The following applies: HepG2 Attagene cis-factorial RORE reporter, mRNA; actives raise or lower the signal. The essentials:
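Cells were HepG2 carrying transfected cis-regulated reporter constructs, dosed for 24 hours. Total RNA was reverse-transcribed and reporter cDNA amplified, fluorescently labeled and sized by capillary electrophoresis. Activity was fitted bidirectionally relative to DMSO.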

Assay [5] can be described thus: ATG_Sox_CIS: Attagene CIS-FACTORIAL HepG2 Assay for human SRY-box transcription factor (SOX) (AID 2282960). The following applies: HepG2 Attagene cis-factorial SOX reporter, mRNA; actives raise or lower the signal. The essentials: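 Transient MRTU transfection of HepG2; 24 h compound incubation; TriZol RNA, oligo(dT) RT, PCR, 6-FAM primer extension, HpaI cut, CE. Bidirectional fit, DMSO = baseline.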

The nature of assay [6]: ATG_SREBP_CIS: Attagene CIS-FACTORIAL HepG2 Assay for human Sterol Regulatory Element Binding (SREBP) (AID 2282962). Conditions: HepG2 Attagene cis-factorial SREBP reporter, mRNA; actives raise or lower the signal. The essentials: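 Endogenous factor activity is measured in HepG2 through multiplexed reporter units under cis-element control. Following a 24 h incubation, reporter transcripts are reverse-transcribed, PCR-amplified and sized by capillary electrophoresis; activity is fitted in both directions relative to DMSO.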

In assay [7] the target is Signal transducer and activator of transcription 3 (Homo sapiens) (UniProt P40763). Put plainly: ATG_STAT3_CIS: Attagene CIS-FACTORIAL HepG2 Assay for human Signal Transducer and Activator of Transcription 3 (STAT3) (AID 2282963). Conditions: HepG2, Attagene cis-factorial STAT3 reporter transcription; actives raise or lower the signal. The essentials: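 Cis-factorial format: endogenous transcription factors in HepG2 drive transfected reporter units. After 24 h treatment, reporter RNA was reverse-transcribed, amplified, FAM-labelled and HpaI-digested before CE analysis; activity scored in both directions against DMSO.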
Chain of Signal transducer and activator of transcription 3 (Homo sapiens) (P40763 whole entry, looked up): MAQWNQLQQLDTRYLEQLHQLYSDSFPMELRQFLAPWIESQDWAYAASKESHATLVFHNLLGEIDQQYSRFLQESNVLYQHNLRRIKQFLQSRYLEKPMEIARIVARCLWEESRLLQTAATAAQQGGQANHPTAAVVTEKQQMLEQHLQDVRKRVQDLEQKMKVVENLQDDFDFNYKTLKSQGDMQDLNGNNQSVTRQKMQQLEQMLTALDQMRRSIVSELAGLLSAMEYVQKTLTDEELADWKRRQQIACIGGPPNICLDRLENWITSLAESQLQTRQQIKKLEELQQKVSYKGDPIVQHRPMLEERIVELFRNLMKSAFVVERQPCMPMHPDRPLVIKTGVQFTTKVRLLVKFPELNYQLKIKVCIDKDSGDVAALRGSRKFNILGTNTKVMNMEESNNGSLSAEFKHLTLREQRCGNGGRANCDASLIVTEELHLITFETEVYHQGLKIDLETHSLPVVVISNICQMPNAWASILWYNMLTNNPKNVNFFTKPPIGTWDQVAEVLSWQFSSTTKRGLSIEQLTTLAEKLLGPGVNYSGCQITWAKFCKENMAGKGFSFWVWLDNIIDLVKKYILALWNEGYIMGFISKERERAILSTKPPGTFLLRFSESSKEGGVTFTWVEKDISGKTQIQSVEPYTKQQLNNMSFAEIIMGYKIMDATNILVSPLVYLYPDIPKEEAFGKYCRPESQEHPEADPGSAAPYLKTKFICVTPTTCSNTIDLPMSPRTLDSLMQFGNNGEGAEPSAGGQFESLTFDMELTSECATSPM

Assay [8] is described as follows: ATG_TA_CIS: Attagene CIS-FACTORIAL HepG2 Assay for human TA Basal Promoter (AID 2282964). Conditions: HepG2 Attagene CIS-factorial TA basal promoter reporter; actives raise or lower the signal. A digest of the protocol: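 Background internal-marker endpoint from a 52-component HepG2 cis-reporter panel. Cells treated 24 h; reporter transcripts quantified via RT-PCR and CE fluorescence against DMSO baseline.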

A short description of assay [9]: ATG_TCF_b_cat_CIS: Attagene CIS-FACTORIAL HepG2 Assay for human T-Cell-Factor with beta-catenin (TCF/b-cat) (AID 2282965). Conditions: HepG2 TCF/beta-catenin cis-reporter transcription, actives raise or lower the signal. The essentials:
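Endogenous transcription factor activity is captured through cis-promoter reporter constructs transiently introduced into human HepG2 liver cells. Induced reporter mRNA is measured after 24 h and fitted bidirectionally relative to DMSO.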

Assay [10] in a line: ATG_TAL_CIS: Attagene CIS-FACTORIAL HepG2 Assay for human TAL Basal Promoter (AID 2282966).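 Also: background control endpoint measuring basal TAL promoter reporter mRNA not a specific factor.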 The following applies: HepG2 Attagene cis-factorial TAL promoter reporter; actives raise or lower the signal. A digest of the protocol:
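Endogenous transcription-factor activity is sensed in HepG2 cells through transfected cis-promoter reporter constructs. After 24 h dosing, reporter transcripts are quantified by RT-PCR and capillary electrophoresis. Gain or loss of signal is fitted relative to DMSO.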

Assay [11] can be described thus: ATG_TGFb_CIS: Attagene CIS-FACTORIAL HepG2 Assay for human Transforming Growth Factor (TGF) (AID 2282967). Conditions: HepG2 Attagene CIS TGFb reporter, mRNA transcription; actives raise or lower the signal. A digest of the protocol: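 Liver HepG2 line, cis-factorial reporter panel, 24 h dosing. Quantitation: RT-PCR products labeled with 6-FAM, cut with HpaI, resolved by capillary electrophoresis; DMSO-referenced bidirectional analysis.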

A short description of assay [12]: ATG_VDRE_CIS: Attagene CIS-FACTORIAL HepG2 Assay for human Vitamin D Receptor Element (VDRE) (AID 2282968). Conditions: HepG2 VDRE cis-reporter transcription, actives raise or lower the signal. The essentials: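 Measures endogenous factor activity through cis-element-driven reporter transcripts in transiently transfected HepG2. Cells are treated 24 h; reporter mRNA is quantified by RT-PCR and capillary electrophoresis; fitting is bidirectional.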

The target of assay [13] is X-box-binding protein 1 (Homo sapiens) (UniProt P17861). Put plainly: ATG_Xbp1_CIS: Attagene CIS-FACTORIAL HepG2 Assay for human X-box Binding Protein 1 (XBP1) (AID 2282972). Conditions: HepG2 XBP1 cis-element reporter, Attagene multiplex; actives raise or lower the signal. The essentials:
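Multiplexed cis-reporter readout in transfected HepG2 liver cells. Exposure lasted 24 hours. Activity in either direction was fitted against DMSO as negative control and baseline.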

The nature of assay [14]: ATG_GAL4_TRANS: Attagene TRANS-FACTORIAL HepG2 Assay for GAL4 (Internal Marker) (AID 2282976; active = hit-call score of the fitted dose curve at least 0.9, where 1 is the maximum). Conditions: HepG2 Attagene TRANS GAL4 internal marker reporter. A digest of the protocol: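 Fluorescence from capillary electrophoresis of labelled RT-PCR products quantifies reporter mRNA induction after 24 h dosing of HepG2 cells carrying transfected GAL4-UAS reporter transcription units. Vehicle DMSO serves as baseline.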

Assay [15] addresses Transcription factor Sp1 (Homo sapiens) (UniProt P08047). In words: ATG_Sp1_CIS: Attagene CIS-FACTORIAL HepG2 Assay for human Specificity Protein 1 (Sp1) (AID 2282961). Conditions: HepG2 Sp1 cis-reporter transcription, actives raise or lower the signal. A digest of the protocol:
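Endogenous Sp1 activity was gauged in human liver HepG2 cells bearing transfected reporter units under a cis-regulating promoter. After 24 h dosing, reporter mRNA was quantified by RT-PCR with capillary electrophoresis, and activity fitted bidirectionally versus DMSO.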

Assay [16] deals with Estrogen receptor (Homo sapiens) (UniProt P03372). Put plainly: ATG_ERa_TRANS: Attagene TRANS-FACTORIAL HepG2 Assay for human Estrogen Receptor alpha (ERa) (AID 2282970; active = hit-call score of the fitted dose curve at least 0.9, where 1 is the maximum). The following applies: HepG2 Attagene TRANS ERa GAL4 reporter, mRNA. A digest of the protocol:
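Transfected HepG2 cells carrying GAL4-UAS-driven reporter units were dosed for 24 hours. Total RNA was reverse-transcribed, reporter sequences PCR-amplified, FAM-labelled, HpaI-digested and resolved by capillary electrophoresis. Increases over DMSO control defined activity.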

Assay [17] in a line: ATG_M_19_TRANS: Attagene TRANS-FACTORIAL HepG2 Assay for M19 Transcription Factor (Internal Marker) (AID 2282974; active = hit-call score of the fitted dose curve at least 0.9, where 1 is the maximum). The following applies: HepG2 Attagene TRANS-FACTORIAL M19 internal marker reporter. The essentials: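 Cells: human HepG2, transiently transfected with multiplexed reporter transcription units. Exposure: 24 h. Detection: RT-PCR of reporter mRNA with capillary electrophoresis. Analysis: gain-of-signal vs DMSO.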

Assay [18] deals with Steroid hormone receptor ERR1 (Homo sapiens) (UniProt P11474). Put plainly: ATG_ERRa_TRANS: Attagene TRANS-FACTORIAL HepG2 Assay for human Estrogen-Related Receptor alpha (ERRa) (AID 2282971; active = hit-call score of the fitted dose curve at least 0.9, where 1 is the maximum). Conditions: HepG2 Attagene TRANS reporter, ERRa transactivation. The essentials:
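HepG2 cells were transiently transfected with multiple GAL4-UAS reporter units, then dosed with compound for 24 h. Total RNA was reverse-transcribed, reporter cDNA PCR-amplified and fluorescently labelled, and fragments resolved by capillary electrophoresis; induction was compared with DMSO.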

What is called AC50 is the midpoint of the concentration-response curve, whichever way the signal moves.

Results filed as inconclusive are left out. Active and inactive are the calls of the source. The calls were made as follows, unless noted: active = hit-call score of the fitted dose curve at least 0.9, where 1 is the maximum; inactive = score below 0.9.

Chain of Estrogen receptor (Homo sapiens) (P03372 whole entry, looked up, the tested form may be a part): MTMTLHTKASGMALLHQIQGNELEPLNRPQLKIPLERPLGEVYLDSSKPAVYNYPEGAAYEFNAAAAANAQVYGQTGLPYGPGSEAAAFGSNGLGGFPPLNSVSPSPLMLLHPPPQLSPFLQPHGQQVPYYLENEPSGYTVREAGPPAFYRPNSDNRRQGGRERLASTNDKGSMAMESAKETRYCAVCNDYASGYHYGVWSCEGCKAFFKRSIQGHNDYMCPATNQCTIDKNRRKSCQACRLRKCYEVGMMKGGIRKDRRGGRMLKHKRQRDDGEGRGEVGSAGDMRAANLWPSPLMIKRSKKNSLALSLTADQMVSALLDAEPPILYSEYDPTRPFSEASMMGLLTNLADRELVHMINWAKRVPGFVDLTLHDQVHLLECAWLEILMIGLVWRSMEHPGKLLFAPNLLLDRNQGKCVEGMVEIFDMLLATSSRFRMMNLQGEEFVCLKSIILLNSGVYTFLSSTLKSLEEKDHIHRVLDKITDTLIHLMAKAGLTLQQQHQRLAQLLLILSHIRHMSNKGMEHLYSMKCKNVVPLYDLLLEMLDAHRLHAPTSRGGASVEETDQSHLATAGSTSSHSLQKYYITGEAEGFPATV
Chain of X-box-binding protein 1 (Homo sapiens) (P17861 whole entry, looked up): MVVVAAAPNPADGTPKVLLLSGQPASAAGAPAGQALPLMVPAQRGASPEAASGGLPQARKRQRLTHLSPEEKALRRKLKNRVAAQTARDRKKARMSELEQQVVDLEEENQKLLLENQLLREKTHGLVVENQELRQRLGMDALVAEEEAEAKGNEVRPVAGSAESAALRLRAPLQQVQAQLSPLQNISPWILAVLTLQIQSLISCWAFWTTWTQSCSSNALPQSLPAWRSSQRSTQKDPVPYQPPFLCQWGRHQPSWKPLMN
Chain of Paired box protein Pax-6 (Homo sapiens) (P26367 whole entry, looked up): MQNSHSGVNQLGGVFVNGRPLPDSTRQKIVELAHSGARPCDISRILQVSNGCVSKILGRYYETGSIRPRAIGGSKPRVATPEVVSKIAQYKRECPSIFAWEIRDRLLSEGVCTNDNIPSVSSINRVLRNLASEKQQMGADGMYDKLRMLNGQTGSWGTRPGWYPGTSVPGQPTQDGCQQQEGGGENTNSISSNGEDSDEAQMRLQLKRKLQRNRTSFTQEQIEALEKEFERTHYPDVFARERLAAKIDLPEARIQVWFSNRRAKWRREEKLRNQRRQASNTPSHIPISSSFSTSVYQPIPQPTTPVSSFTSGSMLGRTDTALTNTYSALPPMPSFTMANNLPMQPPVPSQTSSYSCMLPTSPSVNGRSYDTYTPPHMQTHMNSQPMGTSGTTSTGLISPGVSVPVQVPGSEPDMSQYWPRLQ
Chain of Transcription factor Sp1 (Homo sapiens) (P08047 whole entry, looked up): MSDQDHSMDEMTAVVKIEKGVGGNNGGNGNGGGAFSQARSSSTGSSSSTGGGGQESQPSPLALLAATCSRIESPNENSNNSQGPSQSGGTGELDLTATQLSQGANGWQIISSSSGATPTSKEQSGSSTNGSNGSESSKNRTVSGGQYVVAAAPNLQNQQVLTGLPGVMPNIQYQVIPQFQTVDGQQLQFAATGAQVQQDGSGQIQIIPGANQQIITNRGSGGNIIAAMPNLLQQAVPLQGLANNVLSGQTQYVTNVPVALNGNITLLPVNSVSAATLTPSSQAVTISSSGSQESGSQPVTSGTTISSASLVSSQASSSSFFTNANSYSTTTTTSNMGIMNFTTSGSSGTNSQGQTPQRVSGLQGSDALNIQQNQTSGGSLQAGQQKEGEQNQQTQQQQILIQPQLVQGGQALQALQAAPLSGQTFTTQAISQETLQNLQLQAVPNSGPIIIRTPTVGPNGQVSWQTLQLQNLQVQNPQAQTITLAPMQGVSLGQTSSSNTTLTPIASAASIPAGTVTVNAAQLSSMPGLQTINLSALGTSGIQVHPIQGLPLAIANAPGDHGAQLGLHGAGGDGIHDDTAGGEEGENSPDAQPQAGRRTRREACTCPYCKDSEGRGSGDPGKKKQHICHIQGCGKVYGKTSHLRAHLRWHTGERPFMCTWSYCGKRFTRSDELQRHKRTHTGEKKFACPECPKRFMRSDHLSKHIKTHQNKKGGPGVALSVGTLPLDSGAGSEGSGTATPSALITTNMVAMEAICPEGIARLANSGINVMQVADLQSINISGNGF
Chain of Steroid hormone receptor ERR1 (Homo sapiens) (P11474 whole entry, looked up, the tested form may be a part): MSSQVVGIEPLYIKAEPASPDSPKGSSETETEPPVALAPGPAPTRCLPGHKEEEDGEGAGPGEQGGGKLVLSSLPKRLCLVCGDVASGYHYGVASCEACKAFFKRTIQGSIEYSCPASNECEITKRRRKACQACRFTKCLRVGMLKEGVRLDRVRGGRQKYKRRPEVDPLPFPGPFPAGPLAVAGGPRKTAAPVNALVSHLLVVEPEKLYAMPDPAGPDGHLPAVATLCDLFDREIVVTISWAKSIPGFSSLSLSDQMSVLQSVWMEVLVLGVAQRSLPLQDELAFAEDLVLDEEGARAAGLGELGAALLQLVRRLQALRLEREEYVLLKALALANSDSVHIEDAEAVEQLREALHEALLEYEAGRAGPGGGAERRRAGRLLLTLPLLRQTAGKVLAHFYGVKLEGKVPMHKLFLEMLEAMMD

On to `CC(C)=NNC(N)=S`, for which the compound was called inactive in assay [1], in assay [2], in assay [3], in [4], in assay [5] and in assay [6]. In addition, the result in [7], in assay [8], in assay [9], in assay [10], in assay [11] and in [12] was inactive. For the same compound, the compound was called inactive in assay [13] and in assay [14].
Consider `CN1CCN(C)CC1`, for which the outcome in assay [1], in assay [2], in [3], in assay [5], in [15] and in assay [6] was inactive. Besides, the compound was called inactive in assay [7], in assay [8], in assay [9], in [10], in assay [11] and in assay [12]. The call in [16], in [13] and in [17] was inactive.
Turning to `c1ccc2sc(SSN3CCOCC3)nc2c1`, the half-maximal activity concentration (AC50) was 100 µM (active) in assay [1]; 138 µM (active) in assay [5]; 70.4 µM (active) in [15]; 59.2 µM (active) in assay [6]; 139 µM (active) in assay [7]; 100 µM (active) in assay [13]. The result in assay [2], in assay [4], in assay [8], in assay [9], in assay [10] and in [11] was inactive. Further, the result in assay [12] and in assay [16] was inactive.
With `Cc1c[nH]c(=O)[nH]c1=O`, the result in assay [1], in assay [2], in assay [3], in [4], in [5] and in assay [15] was inactive. Moreover, the outcome in assay [6], in [7], in [9], in [10], in assay [12] and in [13] was inactive.
Turning to `N#Cc1ccc(C(c2ccc(C#N)cc2)n2cncn2)cc1`, the call in assay [1], in assay [2], in assay [3], in [5], in assay [15] and in assay [6] was inactive. In addition, the outcome in [7], in [8], in [9], in assay [10], in assay [11] and in assay [12] was inactive. Also, the compound was called inactive in assay [16], in [13] and in assay [17].
Turning to `C=CCCCCCCCCOC(C)=O`, the call in assay [1], in assay [2], in [4], in assay [5], in assay [15] and in assay [6] was inactive. Moreover, the call in assay [8], in assay [9], in assay [10], in [11], in [16] and in [18] was inactive. Moreover, the result in assay [13], in assay [17] and in assay [14] was inactive.

The values above are taken from PubChem BioAssay (EPA / NIEHS).
